Test results taken from PubChem BioAssay AID1224903 (Bradner/Qi Labs at DFCI, 2016).
Several values for one entry are separate records, joined by “and”; a condition that tells them apart may be missing. Equal values may be shown once. About 720 (1.1%) of roughly 66,000 compounds were called active. No stated cut-off is given here; in the data, active means normalised signal below about 0.5; inactive means the rest, inconclusive results apart. For the sample, actives were picked, then their nearest neighbours and some compounds at random.

Target: Chromobox protein homolog 7 (Homo sapiens) (UniProt O95931)
Sequence (O95931 whole entry, looked up): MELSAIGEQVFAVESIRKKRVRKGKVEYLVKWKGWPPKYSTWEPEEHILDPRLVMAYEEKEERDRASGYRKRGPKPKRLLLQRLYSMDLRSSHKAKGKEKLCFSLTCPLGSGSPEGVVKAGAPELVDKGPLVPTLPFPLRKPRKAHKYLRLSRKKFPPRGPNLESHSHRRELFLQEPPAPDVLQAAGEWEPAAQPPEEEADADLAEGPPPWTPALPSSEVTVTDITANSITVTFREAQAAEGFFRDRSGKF
Assay: CBX7 chromodomain binding inhibitors, primary screen, biochemical, AlphaScreen (AID 1224903)
Conditions: AlphaScreen His6-CBX7 / biotin-H3K27me3 peptide binding, stronger effect = lower value; z-score: measured here: z-score of CBX7 signal

Row | SMILES | normalised signal (fraction of DMSO) | z-score
1 | O=C(CSCc1cnn(-c2ccccc2)c1-n1cccc1)NC1CC1 | 0.986 (inactive) | -0.615
2 | Cc1cccc(N2CCN(C(=O)C3CCC(Cn4c(=O)[nH]c5ccsc5c4=O)CC3)CC2C)c1 (stereo unspecified) | 1.11 (inactive) | 0.523
3 | CCC1CCCCN1S(=O)(=O)c1ccc(C(=O)Nc2nnc(COC)o2)cc1 (stereo unspecified) | 0.727 (inactive) | -7.33
4 | COc1ccc(-c2noc(CCC(=O)NCc3cccc(OC)c3)n2)cc1 | 0.872 (inactive) | -1.96
5 | COc1ccc(CCNC(=O)CSc2nc3ccccc3[nH]2)cc1OC | 1.07 (inactive) | 0.758
6 | CCn1cnc2cc(NCc3ccccn3)ccc21 | 0.316 (active) | -5.49
7 | CCOC(=O)CNC(=O)c1cc2c(n(-c3ccc(C)cc3)c1=O)CCCC2=O | 1.19 (inactive) | 0.796
8 | COc1cc(Cl)c(C)cc1NC(=O)c1n[nH]c(=O)c2ccccc12 | 1.01 (inactive) | 0.38
9 | Cc1ccc(-c2nnc(Nc3ccc(C(=O)N(C)C)cc3)c3ccccc23)cc1S(N)(=O)=O | 1.08 (inactive) | 2.41
10 | COc1ccc(OC)c(S(=O)(=O)NCCc2c(C)[nH]c3ccc(C)cc23)c1 | 0.427 (active) | -0.571
11 | COc1cccc(CNc2ccc3c(c2)ncn3C)c1 | 0.916 (inactive) | -1.96
12 | Cn1c(C(=O)NCCCSC2CCCCC2)cc2sc(Cl)cc21 | 1.03 (inactive) | 0.498
13 | CC1CCN(c2nc3ccc(C(=O)NCCCN4C(C)CCCC4C)cc3s2)CC1 (stereo unspecified) | 1.41 (inactive) | 3.88
14 | CCOC(=O)c1cccc(NC(=O)Cn2nc(Cc3ccncc3)c3ccccc3c2=O)c1 | 0.996 (inactive) | -0.0743
15 | CCCCNC(=O)CN1C(=O)COc2ccccc21 | 0.475 (active) | -4.69
16 | CCOC(=O)c1cnc2c(C)cc(C)cc2c1Nc1cccc(OC)c1 | 1.03 (inactive) | 0.43
17 | COc1cccc(Nc2nc(-c3ccc(Cl)cc3)cs2)c1 | 0.908 (inactive) and 0.897 (inactive) | -1.58 and -2.88
18 | CN(C)S(=O)(=O)c1ccc(C(=O)Nc2nnc(-c3ccccc3Cl)o2)cc1 | 0.145 (active) | -14.4
19 | CCOc1ccc(-n2ccnc2SCC(=O)Nc2ccc(C)cc2C)cc1 | 0.963 (inactive) | -0.292
20 | Cc1ccc(C(=O)CN2C3=NCCN3c3ccccc32)cc1 | 0.994 (inactive) | -0.186
21 | Cc1ccccc1Cn1c(CCNC(=O)C(C)(C)C)nc2ccccc21 | 1.12 (inactive) | 1.79
22 | CC(=O)Oc1ccc(C2CC(=O)Nc3cc4c(cc32)OCO4)cc1 (stereo unspecified) | 0.988 (inactive) | -0.494
23 | CC(C)c1ccc(C(=O)CC2(O)C(=O)N(Cc3ccccc3)c3ccc(Br)cc32)cc1 (stereo unspecified) | 0.876 (inactive) | -1.19
24 | O=C(NC1CC1)c1ccc2c(c1)NC(=O)c1ccccc1N2 | 0.861 (inactive) | -2.13
25 | Cc1cccc(C)c1NC(=O)C1(N(CCc2c[nH]c3ccccc23)C(=O)c2ccccc2F)CCCCC1 | 0.792 (inactive) | -3.78
26 | Cc1ccc2oc(-c3cc(NC(=O)c4cccc(F)c4)ccc3Cl)nc2c1 | 0.889 (inactive) | -0.255
27 | COc1ccc(C2CC(=O)N(CC(=O)Nc3ccc(C)c(Cl)c3)c3ccccc3S2)cc1 (stereo unspecified) | 0.931 (inactive) | -1.15

Row | SMILES | normalised signal (fraction of DMSO) | z-score
28 | CCN(CC)S(=O)(=O)c1ccc(C(=O)Nc2nnc(-c3cc(OC)cc(OC)c3)o2)cc1 | 0.885 (inactive) | -1.93
29 | CCOC(=O)c1cc(-c2ccccc2)n(-c2cccc(C(=O)Nc3nccs3)c2)c1C | 0.944 (inactive) | -1.01
30 | CC1CCC(NC(=O)C2c3ccccc3C(=O)N2Cc2ccc3c(c2)OCO3)CC1 (stereo unspecified) | 1.04 (inactive) | 0.918
31 | Cc1cccc(C)c1Nc1c(-c2ccsc2)nc2cnccn12 | 0.944 (inactive) | -0.669
32 | Cc1ccc(C2CC(c3ccc(C)cc3)n3ncnc3N2)cc1 (stereo unspecified) | 1.02 (inactive) | 0.839
33 | Cc1ccc(Cl)cc1N1CCN(C(=O)Cn2ncc3c2-c2ccccc2OC3)CC1 | 0.728 (inactive) | -7.81
34 | Cc1cc(NCC(C)c2ccccc2)n2ncnc2n1 (stereo unspecified) | 1.03 (inactive) | 0.546
35 | CCCCn1c(C2CC(=O)N(c3ccc(CC)cc3)C2)nc2ccccc21 (stereo unspecified) | 0.96 (inactive) | -0.9
36 | CC(=O)Nc1ncc2c(n1)CC(c1cccs1)CC2=O (stereo unspecified) | 0.997 (inactive) | -0.0863
37 | Cc1nc2cc(C(=O)NCc3ccc(F)cc3)ccc2n1-c1cccc(F)c1 | 0.995 (inactive) | -0.21
38 | O=C1c2ccccc2-c2onc3c(N4CCCC4)ccc1c23 | 0.367 (active) | -9.89
39 | CC(=O)N1CCc2cc(S(=O)(=O)N(CCO)Cc3ccccc3)ccc21 | 1.17 (inactive) | 1.75
40 | CN(Cc1ccccc1)S(=O)(=O)c1ccc(C(=O)Nc2nnc(-c3ccccc3Cl)o2)cc1 | 0.095 (active) | -15.2
41 | COc1ccc(CCNC(=O)CCc2c(C)nc3c(c(C)nn3-c3ccc(C)cc3)c2C)cc1OC | 1.07 (inactive) | 1.56
42 | CCCn1cnc2cc(NCc3cc(OC)ccc3OC)ccc21 | 0.919 (inactive) | -2.03
43 | CCc1nc2ccc(C(=O)NCC(OC)OC)cc2nc1CC | 1.13 (inactive) | 0.801
44 | COc1cccc(C2=NOC(C(=O)NCCc3ccccc3)C2)c1 (stereo unspecified) | 1.14 (inactive) | 1.85
45 | Cc1ccc(C(C)C)cc1OCC(O)Cn1cnc2ccccc21 (stereo unspecified) | 0.815 (inactive) | -2.55
46 | CCOc1ccc2nc(C)cc(Nc3ccc(OC)c(OC)c3)c2c1 | 0.818 (inactive) | -2.64
47 | Cc1ccc2c(c1)C(c1ccc(F)cc1)N(C(=O)c1ccc(C)c(C)c1)CC(=O)N2 (stereo unspecified) | 0.316 (active) | -6.53
48 | CCCNC(=O)c1ccc2c(c1)N(Cc1ccccc1)C(=O)c1ccccc1S2(=O)=O | 1.14 (inactive) | 2.25
49 | CC1CCCCC1NS(=O)(=O)c1ccc2c(c1)CCN2C(=O)C1CCC1 (stereo unspecified) | 0.937 (inactive) | -2.14
50 | Cc1ccc(NC(=O)C2CCCN(S(=O)(=O)c3cccc4cccnc34)C2)cc1F (stereo unspecified) | 1.02 (inactive) | 0.516
51 | COc1ccc2[nH]c(C)c(CCNS(=O)(=O)c3ccc(Cl)c(OC)c3)c2c1 | 0.845 (inactive) | -0.316
52 | O=C1C2C3C=CC(C4CC34)C2C(=O)N1Cc1cccnc1 (stereo unspecified) | 0.934 (inactive) | -1.18
53 | COc1ccc(CNc2nc(-c3ccccc3)cc(C(F)(F)F)n2)cc1 | 1.28 (inactive) | 3.06
